Assay results as given in ChEMBL document CHEMBL1157539, “Thousands of chemical starting points for antimalarial lead identification” (Nature, 2010).

Columns and labels:
Format in all cases: functional
Plasmodium falciparum [1] = test: GSK_TCMDC: Inhibition of Plasmodium falciparum 3D7 in whole red blood cells, using parasite LDH activity as an index of growth. Test compounds present at 2uM
Plasmodium falciparum [2] = test: GSK_TCMDC: Inhibition of Plasmodium falciparum Dd2 in whole red blood cells, using parasite LDH activity as an index of growth. Test compounds present at 2uM
HepG2 = test: GSK_TCMDC: Percent inhibition of human HepG2 cell line. Test compounds present at 10uM.

Row | SMILES | Inhibition (Plasmodium falciparum [1]) [%] | Inhibition (Plasmodium falciparum [2]) [%] | Inhibition (HepG2) [%]
1 | COc1ccc(CCNC(=O)c2cc3c(=O)n4cccc(C)c4nc3n(C)c2=N)cc1 | 99 | 99 | 22
2 | CC(=NNC(=N)N)c1ccc2c(c1)Cc1ccccc1-2.Cl | 100 | 10 | 44
3 | CN(CC(=O)Nc1cc(C(F)(F)F)ccc1-n1cncn1)Cc1ccc2ccccc2c1 | 98 | 99 | 18
4 | CC(CNCc1cn(Cc2cc(Br)cc(Br)c2)c2ccccc12)CNc1cc(=O)c2ccccc2[nH]1 (configuration not stated) | 100 | 50 | 10
5 | Cc1cc(N(C)C)nc(Nc2ccc(NC(=O)c3ccccc3Cl)cc2)n1 | 88 | 31 | 3
6 | CN(C)CCCOc1ccc(-c2nc(-c3ccc4c(c3)CCC4=NO)c(-c3ccncc3)[nH]2)cc1.Cl | 96 | 63 | 68
7 | COc1ccc(CC(=O)Nc2ccc(Nc3nc(C)cc(N(C)C)n3)cc2)cc1 | 97 | 31 | 17
8 | CN1CCC(C(=O)N(Cc2ccc(-c3ccc(CNCCc4ccccc4)cn3)cc2)C2CCN(Cc3ccccc3)CC2)CC1.O=C(O)C(F)(F)F | 100 | 99 | 24
9 | CC(C)c1cccc(OCC2CCN(c3ccc(C(=O)Nc4ccccc4)cn3)CC2)c1 | 95 | 90 | 9
10 | O=C(/C=C/c1ccc(-c2nc3ccc(Cl)cc3[nH]2)cc1)NCc1cccc(F)c1 | 99 | 68 | 1
11 | Cl.Oc1cccc(Nc2nc(NCC3CCCO3)c3ccccc3n2)c1 (configuration not stated) | 100 | 87 | 0
12 | CCNC(=O)Nc1ccc(N(C)c2ccnc(Nc3ccc(CS(C)(=O)=O)cc3)n2)cc1.Cl | 100 | 99 | 0
13 | CCCN(CCC)S(=O)(=O)c1ccc(C(=O)Nc2nc3ccc(-c4cc(=O)[nH]c(Nc5ccccc5Cl)n4)cc3[nH]2)cc1 | 100 | 98 | 1
14 | CCc1ccc(NC(=O)c2cccc(CN3CCCN(Cc4ccc(OC)cc4)CC3)c2)cc1.O=C(O)C(F)(F)F | 97 | 0 | 35
15 | Cl.Nc1ccc2c(N)c3ccccc3nc2c1 | 93 | 74 | 20
16 | COc1ccccc1NC(=O)Nc1cccc(-c2cccc(-c3nc4cccc(C)c4[nH]3)c2)c1 | 100 | 90 | 11
17 | CCC(CC)C(CC(=O)NC(C)(C)CCc1ccccc1OC)Nc1ccc(C#N)c2ccccc12 (configuration not stated) | 93 | 91 | 9
18 | CCOc1ccc(-c2n[nH]c(C(F)(F)F)c2-c2ccccc2OC)c(O)c1 | 86 | 12 | 22
19 | COc1ccc(CNCc2ccsc2)cc1-c1ccc(S(=O)(=O)NCCN2CCCC2)c(C)c1.O=C(O)C(F)(F)F | 85 | 43 | 49
20 | O=[N+]([O-])c1ccc(N/C(=N\c2ccccc2Br)NC2CCCc3ccccc32)c(O)c1 (configuration not stated) | 98 | 89 | 0
21 | CC(C)C(=O)n1ncc2c3c(N)nc(N)nc3ccc21 | 87 | 3 | 0
22 | COc1cc2c(cc1OC)CN(CCCCNC(=O)c1ccc(NC(=O)c3cc(Cl)cc(Cl)c3)cc1)CC2 | 99 | 75 | 19
23 | CCC1CN2CCc3c([nH]c4ccc(OC)cc34)C2CC1CC1NCCc2cc(OC)c(OC)cc21.Cl (configuration not stated) | 100 | 21 | 17
24 | CC(C)CCN1CCCN(Cc2cccc(C(=O)Nc3ccc(C(C)(C)C)cc3)c2)CC1.O=C(O)C(F)(F)F | 85 | 1 | 33
25 | CNCCNCc1cccc(-c2ccc(-c3nc4ccccc4[nH]3)cc2)c1.O=C(O)C(F)(F)F | 99 | 27 | 13
26 | CC(C)(C)c1ccc(NC(=O)c2cccc(CN3CCCN(CC4CCCCC4)CC3)c2)cc1.O=C(O)C(F)(F)F | 93 | 47 | 97
27 | Cc1ccc(OCCCCONC(=O)c2ccccc2)cc1 | 96 | 1 | 6
28 | CC(CN(C)C)C(=O)Nc1ccc(-c2ccc(-c3nc4ccccc4[nH]3)cc2)cc1 (configuration not stated) | 99 | 83 | 2
29 | COc1cc(Nc2nc(N)c3cc(OC)c(OC)cc3n2)cc(OC)c1.Cl | 100 | 100 | 7
